Assay outcomes: PubChem, several laboratories
The full list was thinned out, with hits kept by preference.
CendR NRP1 mod: NRP-1/CendR interaction modulation. hit rate 0.85% among 360,000. AID 602438. inhibition, % at 25 µM. FAM-RPARPAR peptide binding to NRP-1, fluorescence polarization. O14786;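 active = inhibition or corrected inhibition above about 18%, plus a signal ratio from 0.5 to 1.5, limit read from the data, passing the limit was not always enough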
ALR inh: blocks human ALR sulfhydryl oxidase activity; purified ALR, DTT oxidation, H2O2 HRP-luminol luminescence; hit rate 3.8% among 290,000; P55789; inhibition, % (concentration not given with the values); AID 485317;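 active = mean replicate inhibition above about 79%, with every replicate also reaching it, limit read from the data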
Target sequence (P55789 whole entry, looked up): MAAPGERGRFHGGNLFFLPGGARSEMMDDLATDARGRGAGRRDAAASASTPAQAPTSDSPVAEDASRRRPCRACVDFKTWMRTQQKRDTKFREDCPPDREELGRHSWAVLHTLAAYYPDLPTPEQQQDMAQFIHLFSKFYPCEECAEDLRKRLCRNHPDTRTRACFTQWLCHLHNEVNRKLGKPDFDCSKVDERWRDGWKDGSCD
PglD inh: inhibitors of Campylobacter jejuni PglD acetyltransferase; inhibition, % at 12.5 µM; purified PglD enzyme, DTNB colorimetric CoA detection; AID 602405; hit rate 0.098% among 360,000; in the data active = inhibition above about 16%, passing the limit was not always enough
ARNT-TACC3 inh: ARNT/TACC3 interaction disruption | Q9Y6A5 | AlphaScreen His-ARNT PAS-B/GST-TACC3 binding, luminescence; TACC3 fragment carries E629A point mutation | inhibition, % at 9.99 µM | hit rate 0.66% among 390,000 | AID 623870;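 active = mean inhibition of replicates at least 50% and at least half of replicates each reaching 50%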;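 note: 0% = complete ARNT plus TACC3 wells and 100% = ARNT alone without TACC3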
PDI inh: PDI (human) enzyme inhibition; PDI insulin aggregation turbidity, A650, 90 min; P07237; hit rate 0.052% among 350,000; inhibition, % at 10 µM;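 active = mean inhibition across replicates of 30% or more, whatever share of single replicates reach that level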
ERp5 inh: blocks human ERp5 reductase activity on insulin | ERp5 insulin aggregation, absorbance 650 nm, 90 min | AID 651711 | inhibition, % at 9.99 µM | hit rate 0.05% among 350,000;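 active = mean replicate inhibition above about 25%, with every replicate also reaching it, limit read from the data, passing the limit was not always enough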
Target sequence (Q15084 whole entry, looked up): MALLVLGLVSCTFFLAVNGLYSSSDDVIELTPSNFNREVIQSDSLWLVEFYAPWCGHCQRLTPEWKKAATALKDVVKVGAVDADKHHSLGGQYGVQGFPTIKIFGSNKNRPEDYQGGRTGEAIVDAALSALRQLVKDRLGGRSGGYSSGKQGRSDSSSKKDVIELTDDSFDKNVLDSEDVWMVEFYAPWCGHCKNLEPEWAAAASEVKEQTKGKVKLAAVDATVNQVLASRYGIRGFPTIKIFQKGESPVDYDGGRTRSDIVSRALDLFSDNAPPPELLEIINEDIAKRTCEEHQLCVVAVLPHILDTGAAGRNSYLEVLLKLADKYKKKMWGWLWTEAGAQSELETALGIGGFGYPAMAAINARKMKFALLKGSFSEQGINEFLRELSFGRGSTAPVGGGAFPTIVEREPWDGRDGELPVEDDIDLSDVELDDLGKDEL
An asterisk follows results filed as active; nt = not tested or not shown.

SMILES	CendR NRP1 mod	ALR inh	PglD inh	ARNT-TACC3 inh	PDI inh	ERp5 inh
C[C@H](CO)N1C[C@H](C)[C@H](CN(C)S(=O)(=O)c2cn(C)cn2)Oc2ncc(C#Cc3ccccc3)cc2C1=O	nt	nt	-0.6	-0.3	nt	36.2*
COc1ccc(C(=O)CSc2nnc(-c3ccco3)n2CC2CCCO2)cc1 (stereo unspecified)	-5.8	32.0	7.4	-4.7	0.6	nt
COC(=O)/C(C#N)=C/c1c[nH]c2ccccc12	6.3	-6.7	nt	6.7	0.9	14.8
CCOC(=O)/C(N=Nc1c(C)n(C)n(-c2ccccc2)c1=O)=C(\C)O	-8.1	3.3	nt	72.1*	5.9	nt
C[C@@H](NC(=O)C[C@@H]1C[C@H]2c3cc(NC(=O)C4CCOCC4)ccc3O[C@H]2[C@H](CO)O1)c1ccccc1	nt	nt	-1.2	-5.9	nt	-2.3
CCCN(CCC)C(=O)Cn1c(=O)c2sccc2n2c(=S)sc(-c3ccccc3)c12	42.0*	-2.9	-3.7	nt	nt	3.3
COCCNC(=O)C1(C)Cc2c(-c3cccc(C(F)(F)F)c3)ccnc2O1 (stereo unspecified)	-6.6	nt	-1.3	nt	4.6	-2.8
COc1cc(CC(=O)Nc2ccccc2N2CCCCC2)cc(OC)c1OC	12.3	-0.4	-1.7	-7.0	-4.8	-7.0
COc1cccc(NC(=O)N2C[C@@H](O)COC[C@H]3O[C@H](CC(=O)NC4CCCC4)CC[C@@H]32)c1	nt	nt	-3.5	2.3	nt	-5.5
CO[C@H]1CN(C)C(=O)c2ccc(NC(=O)c3ccccc3F)cc2OC[C@H](C)N(C(C)=O)C[C@H]1C	nt	nt	-2.2	0.1	nt	0.3
COc1cc(/C=N/NC(=O)c2ccc(Cn3cc([N+](=O)[O-])cn3)o2)cc(Br)c1O	-3.5	95.9*	1.6	-15.4	-4.3	-7.4
O=C(NCc1cccc(F)c1)[C@@H]1[C@@H](CO)[C@@H]2Cn3c(cccc3=O)[C@H]1N2	nt	nt	4.0	32.7	nt	8.0
CNC[C@H]1OCCCC[C@H](C)Oc2ccc(NS(=O)(=O)c3cccs3)cc2C(=O)N([C@@H](C)CO)C[C@H]1C	nt	nt	5.0	1.8	nt	-0.9
Cc1ccc2nc(SCC(=O)Nc3cccc(Cl)c3)nc(=O)n2c1	6.4	97.3*	2.9	0.1	8.3	-0.8
C/C(=N\NC(=O)CSc1nnc(C)s1)c1ccc(O)cc1	6.6	98.7*	nt	-2.3	-4.0	0.7
CCOC(=O)N1CCN(C(=O)CSCC(=O)Nc2nc(-c3ccc(C)cc3)cs2)CC1	4.1	99.0*	-2.3	-1.5	nt	3.2
COc1ccc(NC(=O)N(C)C[C@@H]2Oc3ccc(NS(=O)(=O)c4cn(C)cn4)cc3CC(=O)N([C@@H](C)CO)C[C@@H]2C)cc1	nt	nt	-1.5	6.1	nt	-6.1
CC1=NN(C(N)=S)C(=O)C1N=Nc1c(C)n(C)n(-c2ccccc2)c1=O (stereo unspecified)	3.3	nt	-0.4	46.6*	3.1	0.5
CC(C)NC(=O)Nc1ccc2c(c1)C(=O)N([C@@H](C)CO)C[C@@H](C)[C@H](CN(C)Cc1ccncc1)OCCCC[C@@H](C)O2	nt	nt	-0.1	3.8	nt	1.5
C[C@@H]1CCCCO[C@@H](CN(C)C(=O)c2ccncc2)[C@H](C)CN([C@@H](C)CO)C(=O)c2cc(NS(C)(=O)=O)ccc2O1	nt	nt	0.4	-13.0	nt	-5.8
Cc1cc(NC(=O)CSc2nc3cc(Cl)ccc3c(=O)n2CC(C)C)no1	nt	-18.8	nt	nt	nt	nt
C/C(CC(=O)Nc1ccc2ccccc2c1)=N\NC(=O)c1ccc(O)c(O)c1	-27.9	99.4*	2.7	39.4	14.7	-3.8
O=C(O)c1ccc2c(c1)C(=O)N(c1ccc(Nc3ccccc3)cc1)C2=O	8.4	97.6*	7.9	-0.8	1.4	4.5
O=c1[nH]ccc2c(O)cccc12	3.8	98.5*	1.0	-3.2	3.7	-3.9
N/C(=N\O)c1ccccc1N1CCCCC1	-1.5	89.9*	2.7	6.8	2.4	-6.2
SMILES	CendR NRP1 mod	ALR inh	PglD inh	ARNT-TACC3 inh	PDI inh	ERp5 inh
CC(=O)Nc1ccc(-c2csc(NCc3ccco3)n2)cc1	12.2	42.5	nt	1.9	0.7	nt
O=C(NCc1n[nH]c(=S)n1-c1ccc(Cl)c(Cl)c1)c1ccco1	4.0	85.4*	-0.6	-5.5	4.9	-9.9
COc1ccc(NC(=O)CSc2ccc3c(c2)OCCO3)cc1S(N)(=O)=O	7.3	-4.7	nt	18.8	-7.0	-0.8
Cc1nc(SCC(=O)c2ccc(Cl)cc2)c([N+](=O)[O-])[nH]1	0.3	98.7*	1.5	nt	2.2	nt
Cc1ccc(S(=O)(=O)N(C)C[C@H]2Oc3ccc(NC(=O)CCCN(C)C)cc3C(=O)N([C@@H](C)CO)C[C@H]2C)cc1	nt	nt	-4.2	-0.9	nt	-0.3
Cc1cc(C(=O)NC2CCCc3c2cnn3-c2ccc(C)c(C)c2)no1 (stereo unspecified)	8.1	88.8*	nt	1.2	8.0	-13.9
CCN1[C@H](C(=O)OC)[C@@H](CO)[C@@H]2Cn3c(ccc(-c4cccc(C(=O)N(C)C)c4)c3=O)[C@@H]21	nt	nt	0.4	26.5	nt	nt
COc1ccc2c(c1)C(=NO)c1cc(OC)ccc1-2	15.6	96.1*	-1.9	2.2	2.9	nt
O=C(/C=C/c1ccc(O)cc1)c1c(O)cc(O)cc1O	-1.9	98.4*	-1.0	0.3	nt	8.1
COc1ccc(CN(C)C[C@@H]2Oc3c(NC(=O)C4CCOCC4)cccc3C(=O)N([C@@H](C)CO)C[C@H]2C)cc1	nt	nt	0.4	-1.7	nt	-2.6
Cc1occc1C(=O)N1N=C(C2CC2)CC1(O)C(F)(F)F (stereo unspecified)	33.9*	-4.4	nt	-11.2	-4.4	nt
CC(C)CCN1C(=O)c2ccc(C(=O)Nc3cc(C(=O)O)cc(C(=O)O)c3)cc2C1=O	-8.8	0.0	3.4	12.2	6.6	1.1
CCCC(=O)Nc1ccc2c(c1)nc1n2CCOC1	-3.7	0.2	-4.4	14.4	-11.6	nt
Cc1cc(C)nc(NCC(O)COc2ccccc2C)n1 (stereo unspecified)	1.1	0.4	3.8	-1.4	-8.3	nt
C[C@@H]1CN([C@@H](C)CO)C(=O)c2cc(NC(=O)Nc3ccc4c(c3)OCO4)ccc2O[C@@H](C)CCCCO[C@@H]1CN(C)S(=O)(=O)c1cn(C)cn1	nt	nt	-2.9	2.6	nt	-4.3
Nc1ccc(Oc2cccc(Oc3ccc(N)cc3)c2)cc1	2.7	99.8*	nt	1.9	2.4	-2.7
Cc1cc(C)c2nc(N3C(=O)C(O)=C(C(=O)c4ccco4)C3c3ccc(O)cc3)sc2c1 (stereo unspecified)	-73.0	99.2*	-3.6	-9.4	-2.0	2.5
CO/N=C/NC(=O)c1c(OC)ccnc1Oc1ccccc1	25.6*	-2.7	2.7	31.3	2.2	nt
CN(CC(=O)Nc1cccc2ccccc12)C(=O)c1ccc(NC(=O)CC#N)cc1	-8.6	93.6*	1.8	-13.0	-0.8	6.9
CN(C)c1ccc(NS(=O)(=O)c2ccc(Cl)cc2)cc1	-0.1	nt	nt	11.2	-8.4	nt
COc1cccc(C(=O)Nc2nc(-c3ccc4c(c3)OCO4)cs2)c1	-5.5	50.5	nt	-3.5	10.9	-3.6
CCNC(=O)[C@H]1[C@H](CO)[C@H]2Cn3c(ccc(C4=CCCCC4)c3=O)[C@@H]1N2CCC(F)(F)F	nt	nt	nt	nt	nt	-1.5
CN1CCN(C(=O)c2ccc(COc3ccc(C(C)(C)C)cc3)o2)CC1	23.4*	1.2	1.7	nt	11.1	nt
CC1=C(C(=O)Nc2cc(-c3cccc(F)c3)[nH]n2)C2(CCCCC2)OC1=O	-30.0	85.8*	-5.1	-9.8	6.6	-1.3
O=C(O)c1cc(=S)nc[nH]1	5.3	nt	7.1	73.1*	7.4	-4.2
CCOC(=O)NC(=O)COC(=O)CCCSc1nc2ccccc2s1	-15.4	92.9*	nt	-1.2	-1.0	4.2
O=Cc1c(Sc2ccccc2)nc2ccccn2c1=O	-7.5	97.7*	2.7	3.2	-4.8	nt
